This note sets out measurements from publication PMC7819943, “Rice protein-binding microarrays: a tool to detect cis-acting elements near promoter regions in rice”.

In all, about 39,000 sequences were measured (“fluorescence intensity (a.u.)”: median about 4,300, highest 2% from about 39,000 on). The full list was thinned out, with the highest values kept by preference.

The target in this test is T1, OsSMF1 (Oryza sativa, UniProt Q6ZLB0 1-436).
T1 sequence: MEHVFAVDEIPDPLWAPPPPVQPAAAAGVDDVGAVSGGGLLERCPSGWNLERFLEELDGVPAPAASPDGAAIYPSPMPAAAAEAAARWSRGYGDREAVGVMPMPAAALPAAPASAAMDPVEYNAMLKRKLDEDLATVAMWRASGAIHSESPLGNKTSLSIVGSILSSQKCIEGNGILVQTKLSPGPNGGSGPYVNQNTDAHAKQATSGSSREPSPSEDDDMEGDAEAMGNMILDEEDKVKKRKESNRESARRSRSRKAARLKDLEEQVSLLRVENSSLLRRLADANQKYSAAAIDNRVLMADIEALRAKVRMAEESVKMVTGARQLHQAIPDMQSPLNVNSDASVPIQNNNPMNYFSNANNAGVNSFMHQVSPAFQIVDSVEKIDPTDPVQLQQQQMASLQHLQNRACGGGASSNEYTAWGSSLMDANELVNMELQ
Description: protein-binding microarray (RPBM); PBS, 2% BSA, 51.3 ng/ul salmon testes DNA, 50 uM zinc acetate, 200 nM TF, 25 C, 1 h; high values mean tight binding. Particulars: protein: recombinant; tags: N-terminal polyhistidine and DsRed monomer fusion (pET32a); chain copies: 2; label: CyDye5-dUTP incorporated in the synthesized complementary strand; 3' TTTTT single-stranded linker to array surface; dsDNA, one strand shown. An outline of the steps:
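A custom Agilent array was converted to double-stranded form by primer extension with Cy5-dUTP and blocked with 2% BSA. Protein at 200 nM in PBS with 2% BSA, salmon testes DNA and 50 µM zinc acetate was applied for 1 h at 25 °C, followed by washing. The proteins were polyhistidine–DsRed N-terminal fusions of transcription factors, expressed in E. coli BL21-CodonPlus and Ni–NTA-purified. The binding signal is per-feature fluorescence intensity (arbitrary units) from an Axon 4000B scanner.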
“ACAGGCGAGGGTGGAACCCCGCGTGGCGAGAGCGTTGCGGCGGAGTCACCTAGTGCAG”: the binding signal was 4270 fluorescence intensity (a.u.).

Turning to “AAATTATGTCATTTTGATCAACAGTTGGTACAGTAGTACACGGAGTCACCTAGTGCAG”, the binding signal was 48000 fluorescence intensity (a.u.).

For “CATATTATAAAATGTTGTGCTAATTATTATCGGTGTATATCGGAGTCACCTAGTGCAG”, the binding signal is 22300 fluorescence intensity (a.u.).

Consider “TGGTGTGTAATTTGTGCAAATTCTAAGCAAATGCAAATTGCGGAGTCACCTAGTGCAG”, for which the binding signal was 17200 fluorescence intensity (a.u.).

Regarding “CCCGCCGTCGCCGGGGAAGACGACACGCCCGCCGTCCTTGCGGAGTCACCTAGTGCAG”, the binding signal is 3580 fluorescence intensity (a.u.).

In the case of “AAGCCTAAAACCTCCCCATCCACGTCACCCATCCTCCTCCCGGAGTCACCTAGTGCAG”, the binding signal is 22300 fluorescence intensity (a.u.).

Consider “GGATCGAAACTTGTGTTAAACACGTCAACTTCATGCATCTCGGAGTCACCTAGTGCAG”, for which the binding signal is 3310 fluorescence intensity (a.u.).

With “TAAAATTTAAATTTTGGCTAATAAGTATAAGCATAACTGTCGGAGTCACCTAGTGCAG”, the binding signal was 34300 fluorescence intensity (a.u.).

As for “TTCATCCTATCACATCAAATATTTGGATACATACATGGAGCGGAGTCACCTAGTGCAG”, the binding signal is 45500 fluorescence intensity (a.u.).

“TGTTCATAAAAGTAAATGTGCGTGCGTGATTGTATTGTATCGGAGTCACCTAGTGCAG”: the binding signal is 12500 fluorescence intensity (a.u.).

With “CTATTGCAAATTGCAATGCTGTATATGCACTTCATTAGAACGGAGTCACCTAGTGCAG”, the binding signal was 54100 fluorescence intensity (a.u.).

In the case of “TTCATCCTCGGCCACTCCTACGTCAAGGCCAAGAGCGGCTCGGAGTCACCTAGTGCAG”, the binding signal is 3600 fluorescence intensity (a.u.).

Consider “CACTCCTCTGCTGCTCGTCGTCAATGCCATCCTCATCATGCGGAGTCACCTAGTGCAG”, for which the binding signal is 3330 fluorescence intensity (a.u.).

Take “GAGGACATGCATGTGCAAGGGGAGCAGGTGGGGTAAAATGCGGAGTCACCTAGTGCAG”: the binding signal is 45500 fluorescence intensity (a.u.).

In the case of “TGTTCCAACCCGCTCCGTGTGCTGACGTGGCATGACATGGCGGAGTCACCTAGTGCAG”, the binding signal was 44900 fluorescence intensity (a.u.).

As to “CTATGCCTTGTCAACATTCAACCCCTCCAATAGACTTTGTCGGAGTCACCTAGTGCAG”, the binding signal was 3210 fluorescence intensity (a.u.).

Consider “TCCAAAAGTTCTTGATGTGGCATGGTGGACATGAATTTGTCGGAGTCACCTAGTGCAG”, for which the binding signal was 5240 fluorescence intensity (a.u.).

Consider “GCGAAGCAACATGCTGCTGCTCAAGAGGAGGAAGATGGTGCGGAGTCACCTAGTGCAG”, for which the binding signal is 3350 fluorescence intensity (a.u.).

As to “TCATCTCATCTCTCCACGTCACCCGACTCCGACTCCGTGGCGGAGTCACCTAGTGCAG”, the binding signal was 16900 fluorescence intensity (a.u.).

In the case of “TACTGCATGCGCAAAGAGTTAATCCGTGGGGCTCGTGGGACGGAGTCACCTAGTGCAG”, the binding signal was 45300 fluorescence intensity (a.u.).

For the sequence “CCCGCGGATCGATCGATCGCCGCCGCGCGCCTGGACGAGCCGGAGTCACCTAGTGCAG”, the binding signal was 3300 fluorescence intensity (a.u.).

“ACCAAAGTTGGTACAAGTGTATAATCAGAATGGGAGAGCGCGGAGTCACCTAGTGCAG”: the binding signal is 21600 fluorescence intensity (a.u.).

With “CTATACTATTAATATATGGTCTCATCTGTCATACATATATCGGAGTCACCTAGTGCAG”, the binding signal was 3830 fluorescence intensity (a.u.).

As for “CAACCTCCGATTTCCAAATCCAGTTGTCTTCTTCTTCCCCCGGAGTCACCTAGTGCAG”, the binding signal was 7150 fluorescence intensity (a.u.).

Consider “TATCATTTGTCAAACACACCCATATCCCATTTGCCAATCACGGAGTCACCTAGTGCAG”, for which the binding signal is 3890 fluorescence intensity (a.u.).

In the case of “GGAATGGATAGTGTTCTCGGAAGGAAATTGGTGCTGATGTCGGAGTCACCTAGTGCAG”, the binding signal was 45600 fluorescence intensity (a.u.).

As to “TAGAGAGCGGTTTTGCTGACGTGGCGTATACGTGACGGTACGGAGTCACCTAGTGCAG”, the binding signal was 33100 fluorescence intensity (a.u.).

For “TAAAATCTAGATGCAATGAGTTATTTCATATGATTTGAAACGGAGTCACCTAGTGCAG”, the binding signal was 17000 fluorescence intensity (a.u.).

Consider “CCTTAGGCTACGTTGGCTTTTGCATTTTGGCGTGGATTTTCGGAGTCACCTAGTGCAG”, for which the binding signal is 14400 fluorescence intensity (a.u.).

“TAGATGTTACTCCCTCCGTCCCTTCGTCCTAAAATGTAGCCGGAGTCACCTAGTGCAG”: the binding signal was 35900 fluorescence intensity (a.u.).

With “TCGCTCGCTCGCCTGCCAAATCTGCATTGGTGCTAGGAGGCGGAGTCACCTAGTGCAG”, the binding signal is 3730 fluorescence intensity (a.u.).

For “TATGTGGACCATAGTGGCCTTCGGCAATATGGATTAGTAGCGGAGTCACCTAGTGCAG”, the binding signal is 47700 fluorescence intensity (a.u.).

“TTTTCGATATATAATTGCCACGTAAGCGTCACGTCAATGCCGGAGTCACCTAGTGCAG”: the binding signal is 34300 fluorescence intensity (a.u.).

Take “CCCTGCGCTGCCACGCGGCCGGCATCCGCCAAAGCAACAGCGGAGTCACCTAGTGCAG”: the binding signal was 4880 fluorescence intensity (a.u.).

With “CGCGCGTCTCGACTCCGTCCCAATCGATCGATCGATCGCGCGGAGTCACCTAGTGCAG”, the binding signal is 12800 fluorescence intensity (a.u.).

For “AGTCGCACGCCAAGTGTTTGTTGTTTTGCCAAGCAAGATGCGGAGTCACCTAGTGCAG”, the binding signal is 3520 fluorescence intensity (a.u.).

Turning to “CGTCGTGCTCGTCGACGTCGTGCACTCCGTCGCCATCGTGCGGAGTCACCTAGTGCAG”, the binding signal is 3220 fluorescence intensity (a.u.).

In the case of “GTCCATCGGATCGGGAGCGCGCGGCGAGGCAGGCGGGGTCCGGAGTCACCTAGTGCAG”, the binding signal is 44300 fluorescence intensity (a.u.).

With “TTGTATAACTATGTGTATATGTGTATGGTTATTAAGCAAACGGAGTCACCTAGTGCAG”, the binding signal was 10500 fluorescence intensity (a.u.).

Turning to “TCGGCCGTCGGATCGCGCGCGAAACGCTGTGATGTGCTGGCGGAGTCACCTAGTGCAG”, the binding signal is 4480 fluorescence intensity (a.u.).

As for “CTGGGCAAAATCTCTCCCATACATACACTACAGCGGCGAACGGAGTCACCTAGTGCAG”, the binding signal was 3290 fluorescence intensity (a.u.).

In the case of “TATAATGTTTGGGTGCGTTTAATTCTATTTGAATTACACTCGGAGTCACCTAGTGCAG”, the binding signal was 48000 fluorescence intensity (a.u.).

Take “GCTGGCTGGATTGCCACGTGTATGTCACGTAGGATAAAACCGGAGTCACCTAGTGCAG”: the binding signal was 14300 fluorescence intensity (a.u.).

On to “GCGTCACGTTCCTGTCGGCGGCGGCCAACGTGGCCCGCGTCGGAGTCACCTAGTGCAG”, for which the binding signal was 15200 fluorescence intensity (a.u.).

For the sequence “AGCTAGAACGCACAGACTTTAGGCTTTAGGTACGATGATGCGGAGTCACCTAGTGCAG”, the binding signal is 43300 fluorescence intensity (a.u.).

Take “CCAACGTCGTACATCCCTCCACGTCATCGATCCGCGCCGCCGGAGTCACCTAGTGCAG”: the binding signal is 35200 fluorescence intensity (a.u.).

Consider “TGTACCTGAAACTATTGTTATGTCCAGGTCAGGAGCAGTGCGGAGTCACCTAGTGCAG”, for which the binding signal was 3360 fluorescence intensity (a.u.).

On to “CCGTCTTCTTCCTCCACGTTCCTATCCATGGCGCCAGTTCCGGAGTCACCTAGTGCAG”, for which the binding signal was 41400 fluorescence intensity (a.u.).

On to “GGCATGGGTATGGGTCATCACTACCCATGCCCGCTTTGCCCGGAGTCACCTAGTGCAG”, for which the binding signal is 4410 fluorescence intensity (a.u.).

In the case of “CTTATTATGGTTATATGTGCAGGTATGGAGTAATAACTGACGGAGTCACCTAGTGCAG”, the binding signal is 46400 fluorescence intensity (a.u.).

Consider “CTTGCACAAGTACAGTACGTGTACATGCATGTATGCTACCCGGAGTCACCTAGTGCAG”, for which the binding signal is 5700 fluorescence intensity (a.u.).

In the case of “TTTGTGCGTGTTACGAGTGACTTGCGTTTATATCCTGCTTCGGAGTCACCTAGTGCAG”, the binding signal is 6490 fluorescence intensity (a.u.).

For “ATTAGTTTTATTAAATCTTACATTGAATATATTTTGATAACGGAGTCACCTAGTGCAG”, the binding signal was 3390 fluorescence intensity (a.u.).

As to “TCCAAGAAAGAAAGGAGAATTATCCGGCAGTTTCAGAGGTCGGAGTCACCTAGTGCAG”, the binding signal was 22200 fluorescence intensity (a.u.).

Take “TTTTGAGCCTAGTTAGTCCATGATTAGCCATAAATGCTACCGGAGTCACCTAGTGCAG”: the binding signal is 4540 fluorescence intensity (a.u.).

For “TCGAGCCGGTAGATGTCTCAGCTAGTGCTTTATCTGTTCGCGGAGTCACCTAGTGCAG”, the binding signal is 3180 fluorescence intensity (a.u.).

As for “AAATAATTTATGAATAAAACTTTTATCTACGTGTTCTTAACGGAGTCACCTAGTGCAG”, the binding signal was 4110 fluorescence intensity (a.u.).
